High-throughput results: PubChem, several laboratories
BoNT A protease – BoNT A light chain protease inhibition; multiplex microsphere protease substrate cleavage, flow cytometry; inhibition, % at 10 µM; actives 0.17% (n = 360,000)
Autofluor counter – flagged as autofluorescent in microsphere protease counterscreen; compound autofluorescence counterscreen, microsphere flow cytometry; hits give high values; fluorescence intensity (test concentration not listed); actives 3.1% (n = 360,000); in the data active = fluorescence intensity above about 16000; inconclusive = no clear call, values can overlap the other calls
3CLpro inhibitor – SARS-CoV 3CLpro protease inhibition; P0C6X7; recombinant SARS-CoV 3CLpro, quenched FRET peptide cleavage; inhibition, % at 6 µM; actives 0.14% (n = 290,000); AID 1706; in the data active = inhibition above about 12%
Anthrax LF prot – blocks Bacillus anthracis lethal factor protease. actives 0.12% (n = 360,000). inhibition, % at 10 µM. P15917. AID 588501. multiplex microsphere protease cleavage assay, LF
BoNT F protease – blocks Botulinum neurotoxin F light chain protease. Multiplex microsphere protease cleavage assay, flow cytometry. inhibition, % at 10 µM. actives 0.22% (n = 360,000); in the data active = inhibition above about 35%, passing the limit was not always enough; inconclusive = no clear call, values can overlap the other calls
Of the large screens only hits and unclear results are named; the others gave an inactive call. Sampled rows, rich in hits. Any-hit rate of the full collection: about 3.5%. Cut-off read from the data, not from the text of the source, unless noted: active = inhibition above about 30%; inconclusive = no clear call, values can overlap the other calls; inactive = below that.

COC(=O)CC1C(=O)NCCN1C(=S)NC(=O)c1ccccc1[N+](=O)[O-] (configuration not stated)	none
Cc1ccc(Cn2c(=N)c(C(=O)NCc3ccco3)cc3c(=O)n4ccccc4nc32)cc1	none
Clc1ccc(-c2noc(CN3CCOCC3)n2)cc1	Anthrax LF prot inconclusive
COC(=O)C1=C(C)Nc2nnnn2C1c1cccs1 (configuration not stated)	Autofluor counter 19852
O=C(CCNC(=O)c1ccccc1Cl)Nc1ccccc1N1CCCC1	none
O=C1[C@H]2[C@@H](c3ccccc3)N[C@]3(CCCN(Cc4ccc(Cl)cc4)C3=O)[C@H]2C(=O)N1Cc1ccccc1	none (no result: 3CLpro inhibitor)
COc1ccc(Oc2ccc3c(C(F)(F)F)cc(C(F)(F)F)nc3n2)cc1	BoNT A protease inconclusive, Autofluor counter 22263
Cc1ccc(CCNC(=O)c2coc3nc4ccccc4nc23)cc1	none
O=P(c1ccccc1)(c1ccccc1)C(O)c1cccs1 (configuration not stated)	none (no result: 3CLpro inhibitor)
CC(C)c1ccc(O)c(N)c1	none
COCC1CCN(Cc2c(C(=O)N3CCOCC3)nc3c(C)cccn23)C1 (configuration not stated)	none (no result: 3CLpro inhibitor)
COc1ccc(-c2cncc3nccn23)cc1OC	none (no result: 3CLpro inhibitor)
O=C(CC1SC2=NCCN2C1=O)Nc1ccc(Cl)cc1 (configuration not stated)	Autofluor counter 17758
O=C(c1ccc(Cl)s1)N1CCCC1	Autofluor counter 24368
O=C(CCCN1C(=O)c2ccccc2C1=O)N1CCC(c2ccccc2)C1 (configuration not stated)	Autofluor counter 20922
Cn1nc(C(F)(F)F)c(C(=O)Nc2ccc(F)cc2F)c1Sc1ccc(C(F)(F)F)cc1	Autofluor counter 22356
Nc1nc(SCCN2C(=O)c3ccccc3C2=O)n[nH]1	BoNT A protease inconclusive, Autofluor counter 18492
CCOCCCNc1ncnc2c1nc1n2CCCC1	none
CC(=O)n1cc(N(C(=O)CCl)c2ccccc2)c2ccccc21	none (no result: BoNT A protease, Autofluor counter, Anthrax LF prot, BoNT F protease)
O=c1[nH]c(O)c(C=NC2CCCCC2)c(=O)[nH]1	Anthrax LF prot 37, BoNT F protease inconclusive
Cc1c(N=Cc2ccc(-c3ccc(Cl)cc3)o2)c(=O)n(-c2ccccc2)n1C	none
O=C(Nc1cccc(Cl)c1)OCc1cn(-c2ccc(Cl)cc2)nn1	Autofluor counter 16617
CCN1Cc2c(/C=C/c3ccccc3)nc3ccc(OC)cc3c2N(c2cccc(Cl)c2)C1	BoNT A protease 53
CCOCCCNC(=O)c1c(C)[nH]c(C(=O)OCC)c1C	Autofluor counter 16166
CC(=NCCC1=CCCCC1)c1c(O)n(C)c(=O)n(C)c1=O	Autofluor counter 23048
CCc1ccc(Nc2n[n+](-c3ccccc3)c(-c3ccc(N(CC)CC)cc3)s2)cc1	Autofluor counter 19557
CCCc1[nH]nc2c1C(c1cc(OC)ccc1F)C(C#N)=C(N)O2 (configuration not stated)	Autofluor counter 18896
COCCn1c(-c2ccc(OC)cc2)c(-c2ccc(OC)cc2)oc1=O	none
Cn1nc(CC(=O)NC2CCCCC2)c2ccccc2c1=O	Autofluor counter 23933
Cc1cccc2c3nc4ccccc4nc3n(C)c12	BoNT A protease 44.7
CCCCCCc1cc2cc(C(=O)Nc3ccccc3)c(=O)oc2cc1O	none
NC(=O)NC(=O)COC(=O)CN1C(=O)C2CCCCC2C1=O (configuration not stated)	none
CCC1CCCCN1S(=O)(=O)c1ccc(NC(=O)C2CC(=O)N(C(C)(C)C)C2)cc1 (configuration not stated)	none (no result: 3CLpro inhibitor)
Cc1cccc(Cc2cnc(NC(=O)CN3C(=O)/C(=C/c4ccccc4)SC3=S)s2)c1	none
Cn1c(SCC(=O)N2CCOCC2)nnc1-c1ccc(Cl)cc1Cl	Autofluor counter 23071
COc1ccc(NS(=O)(=O)c2cccc(C(=O)NCC(c3ccccc3OC)N3CCCC3)c2)cc1 (configuration not stated)	none (no result: 3CLpro inhibitor)
Nc1nnc(SCc2ccc(F)cc2)s1	BoNT A protease inconclusive, Autofluor counter 23088
COc1ccccc1NC(=O)NC(N)=O	Autofluor counter 21653
Cc1ccc(C(=O)NCCCCNC(=O)c2ccc(C)o2)o1	none
N#CC(c1cccc(C(F)(F)F)c1)(c1ncc(C(F)(F)F)cc1Cl)N1CCOCC1 (configuration not stated)	Autofluor counter 23108
O=[N+]([O-])c1cccc2c(N3CCOCC3)ccnc12	none
COc1cc(C(=O)OCC(=O)NC2CCCC2)cc(NC(=O)c2ccco2)c1OC	Autofluor counter 20665
C/C(=N\NC(=O)c1ccc(N(C)C)cc1)c1cccnc1	none
CN(CCC#N)C(=O)COC(=O)c1ccc(CNS(=O)(=O)c2ccc(F)c(Cl)c2)cc1	none
Cc1cccc2cc(C#N)c(NCCCn3ccnc3)nc12	Autofluor counter 19585
C#CCN(C#N)c1nc(NCC)nc(NC(C)C)n1	Autofluor counter 23207
Cc1cccc(NC(=O)C2CCCN(C(=O)Nc3ccccc3)C2)c1C (configuration not stated)	BoNT A protease inconclusive, Autofluor counter 22928
CCOc1ccccc1OCC(=O)Nc1ccc(Cl)cc1C(=O)c1ccccc1	none
COc1ccc(/C=N/n2c(C)nc3sc(C)c(C)c3c2=O)cc1	Anthrax LF prot inconclusive, BoNT F protease 38.5
CC(=O)Nc1cc2c(cc1C(=O)c1ccccc1)OCCO2	none
COc1ccc(CSc2nnc(-c3ccncc3)n2N)cc1	none
CCCCSCc1ccc(C(=O)O)o1	Autofluor counter 20913
CCNC(=S)NNC(=O)c1cc(-c2ccccc2C)nc2ccccc12	none
O=C(c1ccc2c(=O)n(Cc3ccc(Cl)cc3)c(=S)[nH]c2c1)N1CCCC1	none
COc1ccc(OCC(=O)Nc2ccc3c(c2)nc(CCN2CCC(C)CC2)n3C)cc1	none
COC(=O)Cc1c(C)c2ccc(OC(=O)c3ccco3)cc2oc1=O	none
CN(C)c1nc2c(c(N)nn2-c2ccc(Cl)cc2)c(=O)o1	BoNT A protease inconclusive, Autofluor counter 19528
CCN(CC(=O)Nc1c(F)cccc1F)C(=O)c1ccc(=O)[nH]c1	none
CC1(C(=O)NS(=O)(=O)Cc2ccccc2)CCN1C(=O)Cc1ccc(-c2ccccc2)cc1 (configuration not stated)	none (no result: 3CLpro inhibitor)
CC(C)c1ccc(NC2CCCN(C(=O)CN3CCCC3=O)C2)cc1 (configuration not stated)	none
COCCNC(=O)C(c1ccc(C)o1)N(Cc1ccc(OC)cc1)C(=O)Cn1nnc2ccccc21 (configuration not stated)	none
O=C(NC1CCCCC1)C(c1ccco1)N(Cc1cccs1)C(=O)Cn1nnc2ccccc21 (configuration not stated)	none
COc1cccc(-c2ccc(=O)n(CC(=O)NCCN3CCOCC3)n2)c1	Autofluor counter 25197
Cc1ccc(-c2ccc(/C=N/N3C(=O)C4C5C=CC(C6CC56)C4C3=O)o2)c([N+](=O)[O-])c1 (configuration not stated)	none
COc1ccc(Cc2[nH]n3c(=O)cc(C)nc3c2-c2ccccc2)cc1	none
O=C(N/N=C/c1ccc([N+](=O)[O-])cc1)c1ccc2nc[nH]c2c1	none
Fc1ccc(CO/N=C/C2=C(Cl)c3ccccc3CC2)cc1	none
CCN(CC)c1ccc(/C=N/N2CCN(Cc3ccc(Cl)cc3)CC2)c(O)c1	none
